Substitutions are numbered along the chain they refer to; changes in the protein carry UniProt numbers. The full ranking holds about 16,000 sequences; the median of “ka relative to ugcaugu” is about 0.0091, and the highest 2% start at about 0.032. The list comes from a sample in which the highest values are over-represented; it also holds similar and randomly drawn sequences.
T1: RBFOX1 RRM (Homo sapiens, UniProt Q9NWB1 109-208)
T1 sequence: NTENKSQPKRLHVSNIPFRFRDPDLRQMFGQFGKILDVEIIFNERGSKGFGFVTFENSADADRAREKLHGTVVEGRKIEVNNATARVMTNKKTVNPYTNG

B1: GUGGGCU (DNA:RNA)
RNA: GGGAGACCGGAAUUCAGAUUGUCCGUGGGCUUUAAAUCCCGUCGUAGCCACCA
DNA 1: CAATCTGAATTCCGGTCTCCC
DNA 2: TGGTGGCTACGACGGGATT
B2: CGUCAGA (DNA:RNA)
RNA: GGGAGACCGGAAUUCAGAUUGUCCCGUCAGAUUAAAUCCCGUCGUAGCCACCA
DNA 1: CAATCTGAATTCCGGTCTCCC
DNA 2: TGGTGGCTACGACGGGATT
B3: GGAGUGG (DNA:RNA)
RNA: B2 RNA with C25G, U27A, C28G, A29U, A31G
DNA 1: CAATCTGAATTCCGGTCTCCC
DNA 2: TGGTGGCTACGACGGGATT
B4: ACAUGGG (DNA:RNA)
RNA: B2 RNA with C25A, G26C, U27A, C28U, A29G, A31G
DNA 1: CAATCTGAATTCCGGTCTCCC
DNA 2: TGGTGGCTACGACGGGATT
B5: CCUAGUG (DNA:RNA)
RNA: B2 RNA with G26C, C28A, A29G, G30U, A31G
DNA 1: CAATCTGAATTCCGGTCTCCC
DNA 2: TGGTGGCTACGACGGGATT
B6: AAUUAGC (DNA:RNA)
RNA: B2 RNA with C25A, G26A, C28U, A31C
DNA 1: CAATCTGAATTCCGGTCTCCC
DNA 2: TGGTGGCTACGACGGGATT
B7: UUUAACA (DNA:RNA)
RNA: B2 RNA with C25U, G26U, C28A, G30C
DNA 1: CAATCTGAATTCCGGTCTCCC
DNA 2: TGGTGGCTACGACGGGATT
B8: GGGACGU (DNA:RNA)
RNA: B1 RNA with U26G, G28A, G29C, C30G
DNA 1: CAATCTGAATTCCGGTCTCCC
DNA 2: TGGTGGCTACGACGGGATT
B9: GGGUGCG (DNA:RNA)
RNA: B1 RNA with U26G, G28U, U31G
DNA 1: CAATCTGAATTCCGGTCTCCC
DNA 2: TGGTGGCTACGACGGGATT
B10: AGGGUGC (DNA:RNA)
RNA: B2 RNA with C25A, U27G, C28G, A29U, A31C
DNA 1: CAATCTGAATTCCGGTCTCCC
DNA 2: TGGTGGCTACGACGGGATT
B11: CGGGUGC (DNA:RNA)
RNA: B2 RNA with U27G, C28G, A29U, A31C
DNA 1: CAATCTGAATTCCGGTCTCCC
DNA 2: TGGTGGCTACGACGGGATT
B12: GGGUGCU (DNA:RNA)
RNA: B1 RNA with U26G, G28U
DNA 1: CAATCTGAATTCCGGTCTCCC
DNA 2: TGGTGGCTACGACGGGATT
B13: CCGGUGC (DNA:RNA)
RNA: B2 RNA with G26C, U27G, C28G, A29U, A31C
DNA 1: CAATCTGAATTCCGGTCTCCC
DNA 2: TGGTGGCTACGACGGGATT
B14: GGGGUGC (DNA:RNA)
RNA: B1 RNA with U26G, G29U, C30G, U31C
DNA 1: CAATCTGAATTCCGGTCTCCC
DNA 2: TGGTGGCTACGACGGGATT
B15: AGUCCCC (DNA:RNA)
RNA: B2 RNA with C25A, A29C, G30C, A31C
DNA 1: CAATCTGAATTCCGGTCTCCC
DNA 2: TGGTGGCTACGACGGGATT
B16: CUUCGCU (DNA:RNA)
RNA: B1 RNA with G25C, G27U, G28C
DNA 1: CAATCTGAATTCCGGTCTCCC
DNA 2: TGGTGGCTACGACGGGATT
B17: GCGUUAG (DNA:RNA)
RNA: B1 RNA with U26C, G28U, G29U, C30A, U31G
DNA 1: CAATCTGAATTCCGGTCTCCC
DNA 2: TGGTGGCTACGACGGGATT
B18: CUUGGGA (DNA:RNA)
RNA: B2 RNA with G26U, C28G, A29G
DNA 1: CAATCTGAATTCCGGTCTCCC
DNA 2: TGGTGGCTACGACGGGATT
B19: UUGCUUG (DNA:RNA)
RNA: B1 RNA with G25U, G28C, G29U, C30U, U31G
DNA 1: CAATCTGAATTCCGGTCTCCC
DNA 2: TGGTGGCTACGACGGGATT
B20: UGCUUUU (DNA:RNA)
RNA: B2 RNA with C25U, U27C, C28U, A29U, G30U, A31U
DNA 1: CAATCTGAATTCCGGTCTCCC
DNA 2: TGGTGGCTACGACGGGATT
B21: UCCUUGC (DNA:RNA)
RNA: B2 RNA with C25U, G26C, U27C, C28U, A29U, A31C
DNA 1: CAATCTGAATTCCGGTCTCCC
DNA 2: TGGTGGCTACGACGGGATT
B22: CUGCUGC (DNA:RNA)
RNA: B2 RNA with G26U, U27G, A29U, A31C
DNA 1: CAATCTGAATTCCGGTCTCCC
DNA 2: TGGTGGCTACGACGGGATT
B23: UUGUUAG (DNA:RNA)
RNA: B1 RNA with G25U, G28U, G29U, C30A, U31G
DNA 1: CAATCTGAATTCCGGTCTCCC
DNA 2: TGGTGGCTACGACGGGATT
B24: UUGUUGC (DNA:RNA)
RNA: B1 RNA with G25U, G28U, G29U, C30G, U31C
DNA 1: CAATCTGAATTCCGGTCTCCC
DNA 2: TGGTGGCTACGACGGGATT
B25: CCCCUGC (DNA:RNA)
RNA: B2 RNA with G26C, U27C, A29U, A31C
DNA 1: CAATCTGAATTCCGGTCTCCC
DNA 2: TGGTGGCTACGACGGGATT
B26: UGCUGCU (DNA:RNA)
RNA: B1 RNA with G25U, U26G, G27C, G28U
DNA 1: CAATCTGAATTCCGGTCTCCC
DNA 2: TGGTGGCTACGACGGGATT
B27: GUGCUAG (DNA:RNA)
RNA: B1 RNA with G28C, G29U, C30A, U31G
DNA 1: CAATCTGAATTCCGGTCTCCC
DNA 2: TGGTGGCTACGACGGGATT
B28: CUGCUUG (DNA:RNA)
RNA: B2 RNA with G26U, U27G, A29U, G30U, A31G
DNA 1: CAATCTGAATTCCGGTCTCCC
DNA 2: TGGTGGCTACGACGGGATT
B29: UUGCUAG (DNA:RNA)
RNA: B1 RNA with G25U, G28C, G29U, C30A, U31G
DNA 1: CAATCTGAATTCCGGTCTCCC
DNA 2: TGGTGGCTACGACGGGATT
B30: UGCUUUG (DNA:RNA)
RNA: B2 RNA with C25U, U27C, C28U, A29U, G30U, A31G
DNA 1: CAATCTGAATTCCGGTCTCCC
DNA 2: TGGTGGCTACGACGGGATT

target: T1, RBFOX1 RRM; experiment: EMSA; HiTS-Eq, 1 nM pool, 10 min; buffer printed only for the single-RNA assays: 10 mM Tris pH 7.5, 150 mM NaCl, 3.4 mM EDTA, 0.001% NP-40, 30 C; conditions: tags: His6 N-terminal (pET28a); label: 5' 32P
Outline: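 Purified wild-type or mutant RbFox RRM at increasing concentrations was equilibrated with 1 nM of 5′-radiolabelled RNA carrying 7 randomized nucleotides for 10 min in 50 µL. Unbound RNA was separated by 8% native PAGE and sequenced. Relative association constants came from read-count changes of each RNA species compared with the control reaction, normalised to the cognate motif.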

Binder	binding signal
B1	0.0216 KA relative to UGCAUGU
B2	0.00954 KA relative to UGCAUGU
B3	0.0151 KA relative to UGCAUGU
B4	0.0064 KA relative to UGCAUGU
B5	0.00931 KA relative to UGCAUGU
B6	0.00552 KA relative to UGCAUGU
B7	0.00144 KA relative to UGCAUGU
B8	0.0238 KA relative to UGCAUGU
B9	0.023 KA relative to UGCAUGU
B10	0.0198 KA relative to UGCAUGU
B11	0.0369 KA relative to UGCAUGU
B12	0.0276 KA relative to UGCAUGU
B13	0.0149 KA relative to UGCAUGU
B14	0.0467 KA relative to UGCAUGU
B15	0.0101 KA relative to UGCAUGU
B16	0.0136 KA relative to UGCAUGU
B17	0.0109 KA relative to UGCAUGU
B18	0.00252 KA relative to UGCAUGU
B19	0.0749 KA relative to UGCAUGU
B20	0.0211 KA relative to UGCAUGU
B21	0.0155 KA relative to UGCAUGU
B22	0.0217 KA relative to UGCAUGU
B23	0.0257 KA relative to UGCAUGU
B24	0.0249 KA relative to UGCAUGU
B25	0.00603 KA relative to UGCAUGU
B26	0.0249 KA relative to UGCAUGU
B27	0.0307 KA relative to UGCAUGU
B28	0.0459 KA relative to UGCAUGU
B29	0.0399 KA relative to UGCAUGU
B30	0.0377 KA relative to UGCAUGU

Reference: paper PMC9911399, “Two distinct binding modes provide the RNA-binding protein RbFox with extraordinary sequence specificity”
